Results taken from PubChem BioAssay (NCI).
The panel holds about 83,000 compounds, 20% with a hit somewhere; the sample as a whole holds those more often.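 96-well plates, one dose, 48 hours. Percent growth reported; active if below 10.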 Values without a mark were called inactive. Calls of active or inactive are those of the source.

tested on: NCI-H226 lung; test: NCI-60 one-dose screen, 48 h (100 = growth as untreated, 0 = no growth, -100 = all killed); conditions: 10 µM unless noted
Protocol: Growth inhibition of the NCI-H226 human Non-Small Cell Lung tumor cell line is measured as a screen for anti-cancer activity. Cells are grown in 96 well plates and exposed to the test compound for 48 hours. Compounds are tested at a single concentration, which is 10^-5 M for most compounds. The reported endpoint is percent growth (GI% or GIPRCNT), where numbers from 0 - 100% represent growth inhibition, and numbers from -100% - 0 represent cell death. For example, a value of 40 represents 60% growth inhibition. A value of 0 means no net growth occurred over the course of the experiment. A value of -40 indicates 40% of cells at the beginning of the experiment died by the end of the experiment. A value of -100 means all cells are dead at the end of the experiment.
NCI-60 Human Tumor Cell Lines Screen was performed using the standard one-dose NCI protocol, which is described in more detail at https://dtp.cancer.gov/discovery_development/nci-60/default.htm.
Compounds with GIPRCNT values below 10 were considered active. Activity score was based on GIPRCNT using the following formula: […]
Score is 0 for GIPRCNT values of 100 or above, 50 for GIPRCNT values of 0, and 100 for GIPRCNT values of -100.

SMILES	growth
COc1ccc(-c2cc(-c3ccc(N4CCOCC4)cc3)n3c(n2)nc2ccccc23)cc1OC	85.7%
N#Cc1cnc2ccc(-c3cnc4n[nH]nc4c3)cc2c1N1CCc2cc(F)c(Cl)cc21	11.7%
Clc1ccc2[nH]cc(-c3nn4cc(-c5ccncc5)nc4s3)c2c1	22.7%
N#Cc1c(-c2ccc(Br)cc2)cc(-c2c[nH]c3ccccc23)nc1N	60%
CCCCOc1ccc(S(=O)(=O)N2CCN(c3nc(C)cc(N4CCOCC4)n3)CC2)cc1	67.2%
Cc1csc(/N=C(N)/N=C(\N)c2cccnc2)n1	85.4%
Fc1ccc(-c2cn3c(-c4c[nH]c5ccc(Br)cc45)csc3n2)cc1	59.8%
CCOC(=O)c1cnc2c(-c3ccc(Cl)c(Cl)c3)cnn2c1	80.1%
Nc1cc(C(=O)N/N=C\c2ccc(OC(F)F)c(OC3CCCC3)c2)nn1CC(O)c1ccccc1 (stereo not given)	92.7%
Cc1[nH]c(C(=O)Nc2ccc(C(N)=O)cc2N2CCOC(C)C2)c(Cl)c1Cl (stereo not given)	89.9%
CCN(CC)CCOc1ccc(C(=C(C)c2ccc(OC)cc2)c2ccc(OCCN(CC)CC)cc2)cc1	61.2%
c1ccc(-c2cn3c(-c4c[nH]c5ccccc45)csc3n2)cc1	80.4%
Cc1ccccc1Nc1nc(SC(C)C)nc(-c2ccccc2)c1C#N	81.1%
Cc1ccc(S(=O)(=O)NCCCNc2nccc(-c3[nH]c(-c4ccccc4)nc3-c3ccc(F)c(O)c3)n2)cc1	93.2%
NS(=O)(=O)c1ccc(CCn2c(-c3ccc(C(=O)O)cc3)nc(-c3ccccc3)c2-c2ccccc2)cc1	98.3%
COc1ccc(CC(C)=C(c2ccc(OCCN3CCCC3)cc2)c2ccc(OCCN3CCCC3)cc2)cc1	-69.2% (active)
O=C(CCl)Nc1ccc(NC(=O)c2cc(Cl)ccc2O)c(Cl)c1	59%
O=C(/C=C/Nc1ccc(S(=O)(=O)Nc2ncccn2)cc1)c1ccc(N=Cc2c(O)[nH]c3ccccc23)cc1	107%
CSc1ccc(/C(=N/N=C(N)N)c2ccc(Cl)cc2)cc1	27%
Cc1csc(/N=C(N)/N=C(\N)c2cccc(C#N)c2)n1	86.5%

SMILES	growth
CCCCSC1=C(Cl)CN(c2ccccc2)C1=O	102%
COc1ccc([C@@H]2C(=O)N(c3cc(OC)c(OC)c(OC)c3)[C@H]2c2ccc(OC)c(O)c2)cc1	60.2%
N#C/C(=N\Nc1ccc(F)cc1)C(=O)Nc1cc(-c2ccccc2)nn1-c1ccccc1	2.16% (active)
COc1ccc(N2CCN(C3=C(Cl)C(=O)c4ncccc4C3=O)CC2)cc1	94%
O=C(Nc1ccc(N=Cc2c(O)[nH]c3ccccc23)cc1)Nc1ccc(S(=O)(=O)Nc2ncccn2)cc1	96.7%
O=C1Nc2cc(Cl)ccc2/C1=C\c1ccc(OCc2ccccc2)cc1	92.9%
CC1=C(C)C(=O)C(Nc2cccc(C(=O)OC(C)(C)C)c2)=CC1=O	64.5%
CCOc1cccc(/C(N)=N/C(N)=N/c2nc3ccccc3s2)c1	78.6%
O=C(Nc1ccc(N2CCOCC2)cc1)Nc1ccc2c(ccn2C(=O)c2cccc(F)c2)c1	41.4%
C[C@@H]1OCC2(CCN(c3cnc(C(=O)Nc4cc(F)cc5cccnc45)cn3)CC2)[C@@H]1N	78.6%
CC(C)(C)OC(=O)NCc1ccc(CNc2c([N+](=O)[O-])cnc3ccccc23)cc1	55.2%
Cn1ncc2ncc(-c3ccc4ncc(C#N)c(N5CCc6cc(F)c(Cl)cc65)c4c3)cc21	24.7%
NC(=O)c1c(NC(=O)c2ccc(C(F)(F)F)cc2)sc2c1CCC(=O)C2	-24% (active)
Cc1csc(/N=C(N)/N=C(\N)c2cccs2)n1	99.1%
CC1(C)CC[C@]2(C(=O)NCCCCCCN(CCCN)CCCN)CC[C@]3(C)C(=CC[C@@H]4[C@@]5(C)CC[C@H](O)C(C)(C)[C@@H]5CC[C@]43C)[C@@H]2C1	100%
N#Cc1c(-c2cccs2)cc(-c2cnccn2)nc1SCC(=O)N/N=C/c1ccc(Cl)cc1	98.1%
CNC(=O)c1cc(Oc2ccc3c(c2)sc2nc(-c4ccc(N(C)C)cc4)cn23)ccn1	36.2%
CC(C)(C)c1cc(NC(=O)Nc2ccc(-c3cn4c5c(sc4n3)CCc3cn(CCCN4CCCCC4)cc3-5)cc2)no1	92.6%
CCOP(=O)(OCC)OC[C@]12CCC(C)(C)C[C@H]1C1=CC[C@@H]3[C@@]4(C)CC[C@H](OP(=O)(OCC)OCC)C(C)(C)[C@@H]4CC[C@@]3(C)[C@]1(C)CC2	66.1%
Cn1c(SCC(=O)c2ccc(F)cc2)nc2ccccc2c1=O	93%
